Data on nine compounds can be found in PubChem BioAssay (NCATS).

Unmarked numbers belong to inactive results. Records with an inconclusive call do not appear. The source made the active and inactive calls. Unless noted, calls come from the whole dose curve; as a rule, active = well fitted curve in the direction sought with a large enough effect; inconclusive = small, poorly fitted or top-dose-only effect, or another doubt; inactive = no such curve, though single readings can be large; an effect the other way counts as inactive or inconclusive. Some results are limits rather than exact numbers.

Assay [1] can be described thus: AP1 Signaling Pathway (AID 357; active = well fitted curve in either direction with a large enough effect, not every such curve was filed as active;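 note: ME-180 reporter cells stimulated with EGF at its EC50 level; % is set by controls: 0 for no effect and ±100 for the full control effect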). The note with it: ME-180 AP-1-bla reporter, EGF-induced, beta-lactamase ratio, 5 h; at 17.2 µM (top of the series) unless noted. The essentials:
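Titration-series screen for positive or negative modulators of EC50 EGF-induced signaling in ME-180 cells carrying an AP-1-driven beta-lactamase reporter. After 5 hours at 37 degrees Celsius, CCF4 460nm/530nm emission ratio gave %Activity; AC50 values derived.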

Assay [2] concerns the target Glucocorticoid receptor (Homo sapiens) (UniProt P04150). Nature of the assay: GR-GFP Redistribution (AID 450;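 active = compounds whose dose series gives a full or clear partial fitted curve of increased nuclear translocation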; note: potency is the fitted concentration of half-maximal effect).
Assay [3] deals with Cytochrome P450 1A2 (Homo sapiens) (UniProt P05177). Briefly: p450-cyp1a2 (AID 410; calls by dose curve;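 note: -100% = full effect of reference inhibitor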). The essentials: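 Luminescent demethylation readout: Luciferin-ME (100uM, equal to Km) turned over by 20nM CYP1A2 for 60 min at room temperature after NADPH regeneration addition, following 10 min compound preincubation. Normalization used 57 uM furafylline as full inhibition.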
A short description of assay [4]: NFAT Signaling Pathway (AID 444; active = well fitted curve in either direction with a large enough effect, not every such curve was filed as active;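 note: carbachol stimulus at about its EC50 of 1 µM final; % is set by controls: 0 for no effect and ±100 for the full control effect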). The note with it: Jurkat NFAT-bla M1, carbachol, beta-lactamase ratio, 5 h; at 17.2 µM (top of the series) unless noted. Put shortly: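 Jurkat cells with NFAT-driven β-lactamase reporter and co-expressed M1 receptor, stimulated with carbachol (final 1 uM, ~EC50), compound titration, 5 h at 37 °C. CCF4 loaded 1 h at RT; 460/530 nm ratio gave %activity and AC50.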

A short description of assay [5]: Stat Signaling Pathway (AID 446; active = well fitted curve in either direction with a large enough effect, not every such curve was filed as active;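 note: ME-180 cervical cancer cells given 40 pM IL-6 alongside compound; SIE-controlled beta-lactamase reporter measured as 460/530 nm FRET emission ratio; % is set by controls: 0 for no effect and ±100 for the full control effect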). The note with it: ME-180 SIE beta-lactamase reporter, IL-6 stimulated, 5 h; at 17.2 µM (top of the series) unless noted. The essentials: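 Compound effects on IL-6-induced STAT reporter activity were measured in ME-180 cells. After overnight culture, cells were co-treated with 40 pM IL-6 for 5 hrs before beta-lactamase substrate loading at room temperature.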

Assay [6] concerns the target Glucocorticoid receptor (Homo sapiens) (UniProt P04150). Nature of the assay: GR-EFC Redistribution (AID 451; calls by dose curve; note: potency is the fitted concentration of half-maximal effect). The note with it: CHO-K1 GR-EFC translocation, beta-gal luminescence, 2 h. Put shortly: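 CHO-K1 cells expressing nuclear EA and GR-ED fragments of b-gal; compounds titrated up to 46 uM final, 2 h at 37 C. GR nuclear translocation read as complemented b-gal luminescence after 1 h RT detection.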

Assay [7] concerns the target 3',5'-cyclic-AMP phosphodiesterase 4B (Homo sapiens) (UniProt Q07343). Briefly: qHTS Assay for Inhibitors of PDE-IV (AID 607; active = well fitted activation curve with a large enough effect in the main read-out, with a control signal flat, not every such curve was filed as active; note: % of control where 0% means no effect). Put shortly: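 ACTOne HEK293 cells carry a modified cAMP-gated CNG channel and express endogenous PDE4; plated 1000 cells/well, compounds up to 22.9 uM final. Membrane-potential dye fluorescence (ex 535/em 590) was read; parental cells received 10 uM forskolin + 100 uM RO 20-1724.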
Background: Quantitative high-throughput screening tests each substance at several concentrations.

Assay [8] addresses Guanine nucleotide-binding protein G(i) subunit alpha-1 (Homo sapiens) (UniProt P63096). Briefly: qHTS Assay for Inhibitors of RGS12 GoLoco Motif Activity (Green Fluorophore) (AID 879).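 Note: 0% = labeled peptide with Gαi1 and full inhibition = labeled peptide alone without protein; negative values mean loss of peptide binding seen as reduced polarization.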 The essentials: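 A drop in FITC polarization marked displacement of the FITC-tagged RGS12 GoLoco peptide (10 nM) from Gαi1 (50 nM). Compounds were incubated 10 min at room temperature in Tris pH 7.5 buffer containing 150 mM NaCl, 0.1 mM GDP and 0.05% NP40; unlabeled peptide titration served as control.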

Assay [9] addresses Cytochrome P450 3A4 (Homo sapiens) (UniProt P08684). Nature of the assay: qHTS Assay for Activators of Cytochrome P450 3A4 (AID 885). Note: nearly all actives have a fitted effect of over 65% in size. The essentials:
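CYP3A4 activity: Luciferin-PPXE O-dealkylation, 25uM substrate, 200mM KPO4, RT throughout. Read-out is luciferase luminescence; higher values reflect activation.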

The nature of assay [10]: qHTS Assay for Identification of Small Molecule Agonists for Thrombopoietin (TPO) Signaling Pathway (AID 917). Note: % is set by controls: 0 for no effect and ±100 for the full control effect. Put shortly:
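Luciferase reporter (Glycoprotein IIb promoter) in IL-3-deprived Ba/F3 cells carrying human TPO receptor; compounds co-added with 26 pM TPO, incubated 24 h, 37 C. Steadylite luminescence measured after 10 min.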

Assay [11] concerns the target Muscarinic acetylcholine receptor M1 (Rattus norvegicus) (UniProt P08482). Briefly: qHTS Assay for Antagonists of Acetylcholine Muscarinic M1 Receptor: Measurement of IP-One Response (AID 944). Note: nearly all actives have a fitted effect of over 75% in size. The essentials: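 IP1 accumulation measured via TR-FRET between d2-IP1 and Eu-cryptate anti-IP1 antibody after carbachol (200 nM, EC80) stimulation for 30 min; rat M1-transfected CHO cells received compound 10 min before agonist.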

Assay [12] deals with Pyruvate kinase (Leishmania mexicana) (UniProt Q27686). Briefly: qHTS Validation Assay for Inhibitors of Leishmania Mexicana Pyruvate Kinase (AID 945).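 Note: 0% = DMSO only neutral control wells.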 The essentials: (§1)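 Mutant LmPYK (E451W), 0.2 nM, plus 0.5 mM PEP and 0.1 mM ADP in 50 mM imidazole pH 7.2 containing 0.01% Tween 20 and 0.05% BSA. Incubated 1 h at room temperature; luminescence via PKLight, normalized to DMSO.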

The target in assay [13] is Pyruvate kinase PKM (Homo sapiens) (UniProt P14618). Nature of the assay: qHTS Assay for Inhibitors of Human Muscle Pyruvate Kinase (AID 958). Put shortly:
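PKM2, human, >95% pure, 0.1 nM; PEP 0.5 mM (Km), ADP 0.1 mM; 50 mM imidazole pH 7.2, 50 mM KCl, 0.01% Tween 20, 0.05% BSA; 1 h RT; luciferase luminescence readout.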

Assay [14] addresses Alpha-galactosidase A (Homo sapiens) (UniProt P06280). Briefly: Counterscreen for Glucocerebrosidase Inhibitors: qHTS Assay for Human alpha-Galactosidase at pH 4.5 (AID 992). Note: 0% is about no effect. The essentials:
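Citrate buffer pH 4.5, Tween-20 0.005%. Enzyme 2 nM, substrate 80 uM, 20 min RT. Stop pH 10. Fluorescence Ex 365/Em 440. AC50 by Hill fit.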
For orientation: The purpose of a counterscreen is to sort out artefacts and off-target activity.

The target in assay [15] is alpha-glucosidase (Oryza sativa, rice) (UniProt Q653V4). Briefly: Counterscreen for Glucocerebrosidase Inhibitors: qHTS Assay for Rice alpha-Glucosidase at pH 5.0 (AID 997).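 Note: 0% = full activity with enzyme and -100% = basal without enzyme.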 Put shortly: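 Endpoint fluorogenic assay at pH 5.0: compounds (0.7 nM to 77 uM) titrated against 4 nM rice enzyme and 400 uM 4-MU-alpha-glucoside for 20 min at room temperature; NaOH/glycine stop, read ex 365/em 440 nm, Hill-fitted AC50.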

A short description of assay [16]: qHTS Assay for Identification of Small Molecule Agonists for Hypoxia Response Element Signaling Pathway (AID 914; active = well fitted activation curve with a large enough effect in the signal ratio, with a control signal flat, not every such curve was filed as active; the % refers to the signal ratio; note: % of control where 0% means no effect). The note with it: ME-180 HRE-bla reporter, beta-lactamase ratio, CoCl2, 17 h; activation: stronger effect = higher value. The essentials: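 Reporter activity (beta-lactamase, CCF4 460nm/530nm ratio) in HRE-bla ME-180 cells is recorded after 17 h compound exposure with EC50 CoCl2 at 37 degrees Celsius. AC50 values come from titration data.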

The target of assay [17] is Mitogen-activated protein kinase 10 (Mus musculus) (UniProt Q61831). Nature of the assay: JNK3 AlphaScreen Assay (AID 530; active = well fitted curve in either direction with a large enough effect, not every such curve was filed as active). Put shortly: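 Activity was read by AlphaScreen after JNK3-containing HepG2 lysate (cytokine pre-activated) phosphorylated biotinylated GST-cJun with 10 uM ATP at room temperature. Phospho-Ser73 cJun antibody with Protein-A acceptor beads provided detection.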

The target of assay [18] is Cytochrome P450 2C9 (Homo sapiens) (UniProt P11712). Nature of the assay: qHTS Assay for Inhibitors and Substrates of Cytochrome P450 2C9 (AID 883). Note: % is set by controls: 0 for no effect and ±100 for the full control effect; nearly all actives have a fitted effect of over 60% in size. Put shortly:
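10nM CYP2C9 + 100uM Luciferin-H (=KM), 25mM KPO4; cpd 10 min 37C; NADPH regen, 60 min 37C; stop/detect with P450 Glo-Buffer 20 min; luminescence. Norm. to 57uM sulphaphenazole as full inhibition.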

Assay [19] has as its target Cytochrome P450 3A4 (Homo sapiens) (UniProt P08684). Nature of the assay: qHTS Assay for Inhibitors and Substrates of Cytochrome P450 3A4 (AID 884). Note: nearly all actives have a fitted effect of over 50% in size. Note: potency is the fitted concentration of half-maximal effect. Put shortly: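 Luminescent readout of luciferin produced by CYP3A4 (20 nM) dealkylation of Luciferin-PPXE, 25 uM (its KM). NADPH-driven reaction ran 60 min at RT after 10 min compound preincubation; data scaled to 57 uM ketoconazole as 100% inhibition.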

For assay [20], the target named is Cytochrome P450 2D6 (Homo sapiens) (UniProt P10635). Briefly: qHTS Assay for Inhibitors and Substrates of Cytochrome P450 2D6 (AID 891).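 Note: luciferin methyl ether substrate demethylated by CYP2D6 with NADPH regeneration; % is set by controls: 0 for no effect and ±100 for the full control effect; nearly all actives have a fitted effect of over 60% in size.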 Put shortly:
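Luminescent read-out of luciferin formed by 5 nM human CYP2D6 demethylating 30 uM Luciferin-ME EGE (Km level) over 60 min at room temperature after NADPH regeneration addition. Data normalized to full inhibition by 1.43 uM quinidine.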

Assay [21] deals with Cytochrome P450 2C19 (Homo sapiens) (UniProt P33261). Briefly: qHTS Assay for Inhibitors and Substrates of Cytochrome P450 2C19 (AID 899). Note: % is set by controls: 0 for no effect and ±100 for the full control effect; nearly all actives have a fitted effect of over 60% in size. The essentials: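 Luminescent read-out of luciferin formed from Luciferin-H EGE (10uM, equal to KM). Enzyme 5nM in 50mM KPO4; compound added, 10 min at 37C, then NADPH regenerating system for 60 min at 37C. Full inhibition defined by 57uM ketoconazole.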

For assay [22], the target named is Pyruvate kinase (Leishmania mexicana) (UniProt Q27686). Briefly: qHTS Validation Assay for Activators of Leishmania Mexicana Pyruvate Kinase (AID 959). Put shortly: as §1
Assay [23] can be described thus: qHTS Assay for Identification of Small Molecule Antagonists for NFkB Signaling Pathway (AID 895; active = well fitted inhibition curve with a large enough effect in the signal ratio, with a control signal flat, not every such curve was filed as active; the % refers to the signal ratio; note: % is set by controls: 0 for no effect and ±100 for the full control effect). Put shortly: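 ME-180 NFkB-bla cells (beta-lactamase under NFkB response element), plated overnight, treated with compound then 10 pM TNF alpha (about EC50) for 5 hrs at 37 C. LiveBLAzer FRET read at 460/530 nm emission, 405 nm excitation.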
Assay [24] concerns the target Pyruvate kinase PKM (Homo sapiens) (UniProt P14618). Nature of the assay: qHTS Assay for Activators of Human Muscle Pyruvate Kinase (AID 954; active = well fitted curve in the direction sought with a large enough effect, not every such curve was filed as active;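 note: 0% = uninhibited enzyme and -100% = no enzyme or full thiadiazolimine inhibition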). Put shortly:
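A coupled luminescent readout tracked ATP made from ADP by purified PKM2. Final conditions included 0.1 nM enzyme, PEP and ADP at 0.5 and 0.1 mM, pH 7.2 imidazole buffer with BSA, and a one-hour room-temperature reaction.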

Guanine nucleotide-binding protein G(i) subunit alpha-1 (Homo sapiens), sequence (P63096 whole entry, looked up): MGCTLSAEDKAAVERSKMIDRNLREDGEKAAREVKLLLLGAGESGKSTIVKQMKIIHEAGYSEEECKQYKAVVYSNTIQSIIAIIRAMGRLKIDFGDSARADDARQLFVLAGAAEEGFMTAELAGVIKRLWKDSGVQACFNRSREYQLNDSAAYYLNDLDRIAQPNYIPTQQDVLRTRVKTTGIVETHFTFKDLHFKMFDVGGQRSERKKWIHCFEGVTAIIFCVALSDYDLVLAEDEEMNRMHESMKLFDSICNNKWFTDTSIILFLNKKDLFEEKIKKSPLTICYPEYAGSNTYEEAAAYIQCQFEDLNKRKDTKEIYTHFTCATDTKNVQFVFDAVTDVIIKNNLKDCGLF
Cytochrome P450 1A2 (Homo sapiens), sequence (P05177 whole entry, looked up): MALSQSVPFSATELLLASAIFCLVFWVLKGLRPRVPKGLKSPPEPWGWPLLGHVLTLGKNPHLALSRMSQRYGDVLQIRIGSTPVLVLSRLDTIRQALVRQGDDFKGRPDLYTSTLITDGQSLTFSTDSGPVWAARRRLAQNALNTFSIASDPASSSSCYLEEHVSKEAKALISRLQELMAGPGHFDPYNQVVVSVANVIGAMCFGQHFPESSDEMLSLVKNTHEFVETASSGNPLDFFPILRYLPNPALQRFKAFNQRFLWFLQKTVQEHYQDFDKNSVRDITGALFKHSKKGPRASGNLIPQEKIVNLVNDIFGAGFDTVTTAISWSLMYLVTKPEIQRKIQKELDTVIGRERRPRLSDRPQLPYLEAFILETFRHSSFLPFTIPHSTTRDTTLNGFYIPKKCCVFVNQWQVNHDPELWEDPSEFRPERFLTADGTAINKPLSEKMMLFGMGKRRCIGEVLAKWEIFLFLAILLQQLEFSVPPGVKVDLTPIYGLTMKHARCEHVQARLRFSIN
Cytochrome P450 3A4 (Homo sapiens), sequence (P08684 whole entry, looked up): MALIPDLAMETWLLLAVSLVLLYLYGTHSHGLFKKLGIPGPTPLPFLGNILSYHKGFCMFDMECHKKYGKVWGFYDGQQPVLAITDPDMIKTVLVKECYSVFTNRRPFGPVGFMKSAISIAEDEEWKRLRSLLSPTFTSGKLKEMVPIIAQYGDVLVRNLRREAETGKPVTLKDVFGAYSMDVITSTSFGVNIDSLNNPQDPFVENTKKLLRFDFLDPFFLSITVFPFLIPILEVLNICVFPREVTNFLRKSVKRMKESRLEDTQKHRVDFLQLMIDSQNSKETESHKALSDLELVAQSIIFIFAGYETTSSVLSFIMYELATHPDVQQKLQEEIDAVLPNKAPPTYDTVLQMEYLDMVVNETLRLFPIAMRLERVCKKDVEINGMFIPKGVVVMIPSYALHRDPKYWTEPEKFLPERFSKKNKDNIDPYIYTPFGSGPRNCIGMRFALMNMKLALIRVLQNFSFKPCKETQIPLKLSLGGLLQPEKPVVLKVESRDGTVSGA
Glucocorticoid receptor (Homo sapiens), sequence (P04150 whole entry, looked up, the tested form may be a part): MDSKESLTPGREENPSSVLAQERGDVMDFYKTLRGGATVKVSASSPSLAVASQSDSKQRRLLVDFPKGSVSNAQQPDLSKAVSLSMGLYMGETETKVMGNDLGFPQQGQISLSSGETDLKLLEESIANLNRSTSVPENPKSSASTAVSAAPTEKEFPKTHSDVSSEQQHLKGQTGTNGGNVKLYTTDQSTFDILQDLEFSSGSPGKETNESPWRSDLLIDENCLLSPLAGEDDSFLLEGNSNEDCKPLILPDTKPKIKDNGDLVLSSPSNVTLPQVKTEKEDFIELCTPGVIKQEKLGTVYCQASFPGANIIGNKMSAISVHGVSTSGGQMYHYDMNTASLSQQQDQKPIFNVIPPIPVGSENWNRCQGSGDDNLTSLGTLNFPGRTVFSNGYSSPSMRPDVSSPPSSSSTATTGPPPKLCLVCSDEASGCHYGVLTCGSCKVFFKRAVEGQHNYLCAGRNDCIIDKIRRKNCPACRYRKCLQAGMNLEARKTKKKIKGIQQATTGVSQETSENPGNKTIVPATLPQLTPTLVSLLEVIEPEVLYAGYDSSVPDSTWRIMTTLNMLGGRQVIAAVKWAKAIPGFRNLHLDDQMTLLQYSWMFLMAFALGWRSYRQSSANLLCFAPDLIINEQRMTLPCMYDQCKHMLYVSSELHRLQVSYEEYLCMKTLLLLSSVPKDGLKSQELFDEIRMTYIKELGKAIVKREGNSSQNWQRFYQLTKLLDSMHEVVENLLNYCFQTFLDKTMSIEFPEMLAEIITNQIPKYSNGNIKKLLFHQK
Alpha-galactosidase A (Homo sapiens), sequence (P06280 whole entry, looked up): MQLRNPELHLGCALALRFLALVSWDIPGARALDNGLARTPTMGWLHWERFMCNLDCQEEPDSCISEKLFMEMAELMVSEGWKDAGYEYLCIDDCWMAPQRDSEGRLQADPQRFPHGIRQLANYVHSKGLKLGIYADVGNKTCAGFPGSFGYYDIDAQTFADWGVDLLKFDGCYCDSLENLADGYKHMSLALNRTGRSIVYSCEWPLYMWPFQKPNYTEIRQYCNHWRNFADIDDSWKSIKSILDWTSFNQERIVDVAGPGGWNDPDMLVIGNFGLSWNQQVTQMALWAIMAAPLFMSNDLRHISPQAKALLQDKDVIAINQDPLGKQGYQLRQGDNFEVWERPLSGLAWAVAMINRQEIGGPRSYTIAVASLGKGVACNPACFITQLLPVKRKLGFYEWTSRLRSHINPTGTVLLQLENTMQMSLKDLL
3',5'-cyclic-AMP phosphodiesterase 4B (Homo sapiens), sequence (Q07343 whole entry, looked up): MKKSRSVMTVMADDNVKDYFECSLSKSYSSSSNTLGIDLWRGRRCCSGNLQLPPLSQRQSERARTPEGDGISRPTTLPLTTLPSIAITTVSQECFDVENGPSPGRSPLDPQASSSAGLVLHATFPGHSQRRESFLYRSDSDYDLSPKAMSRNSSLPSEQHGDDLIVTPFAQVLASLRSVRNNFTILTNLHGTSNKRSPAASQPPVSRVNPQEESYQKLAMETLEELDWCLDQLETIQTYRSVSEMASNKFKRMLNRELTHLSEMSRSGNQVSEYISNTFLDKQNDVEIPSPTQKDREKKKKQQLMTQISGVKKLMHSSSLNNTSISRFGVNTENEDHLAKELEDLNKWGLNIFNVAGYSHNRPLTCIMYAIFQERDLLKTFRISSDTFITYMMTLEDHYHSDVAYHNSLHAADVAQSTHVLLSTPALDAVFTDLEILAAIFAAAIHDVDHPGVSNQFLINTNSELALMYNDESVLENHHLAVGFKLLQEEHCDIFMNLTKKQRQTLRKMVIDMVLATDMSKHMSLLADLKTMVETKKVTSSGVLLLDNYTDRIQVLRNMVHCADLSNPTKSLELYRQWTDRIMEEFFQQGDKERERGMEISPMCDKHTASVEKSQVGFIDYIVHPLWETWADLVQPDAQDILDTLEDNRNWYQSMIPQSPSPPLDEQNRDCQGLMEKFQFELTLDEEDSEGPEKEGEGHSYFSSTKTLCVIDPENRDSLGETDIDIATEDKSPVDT
Pyruvate kinase PKM (Homo sapiens), sequence (P14618 whole entry, looked up): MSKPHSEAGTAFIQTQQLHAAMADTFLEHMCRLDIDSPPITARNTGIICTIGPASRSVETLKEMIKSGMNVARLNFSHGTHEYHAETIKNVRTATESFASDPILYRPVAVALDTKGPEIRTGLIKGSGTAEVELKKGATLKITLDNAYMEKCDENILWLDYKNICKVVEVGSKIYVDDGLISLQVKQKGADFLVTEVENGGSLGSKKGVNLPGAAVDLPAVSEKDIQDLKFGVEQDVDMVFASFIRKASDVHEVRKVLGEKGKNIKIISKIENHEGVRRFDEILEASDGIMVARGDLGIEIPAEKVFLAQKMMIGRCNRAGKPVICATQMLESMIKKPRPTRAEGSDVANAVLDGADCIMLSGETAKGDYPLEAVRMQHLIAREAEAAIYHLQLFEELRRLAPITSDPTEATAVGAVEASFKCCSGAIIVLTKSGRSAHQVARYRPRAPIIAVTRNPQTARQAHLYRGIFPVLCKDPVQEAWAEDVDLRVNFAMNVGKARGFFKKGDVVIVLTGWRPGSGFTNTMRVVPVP
Pyruvate kinase (Leishmania mexicana), sequence (Q27686 2-499 E452W): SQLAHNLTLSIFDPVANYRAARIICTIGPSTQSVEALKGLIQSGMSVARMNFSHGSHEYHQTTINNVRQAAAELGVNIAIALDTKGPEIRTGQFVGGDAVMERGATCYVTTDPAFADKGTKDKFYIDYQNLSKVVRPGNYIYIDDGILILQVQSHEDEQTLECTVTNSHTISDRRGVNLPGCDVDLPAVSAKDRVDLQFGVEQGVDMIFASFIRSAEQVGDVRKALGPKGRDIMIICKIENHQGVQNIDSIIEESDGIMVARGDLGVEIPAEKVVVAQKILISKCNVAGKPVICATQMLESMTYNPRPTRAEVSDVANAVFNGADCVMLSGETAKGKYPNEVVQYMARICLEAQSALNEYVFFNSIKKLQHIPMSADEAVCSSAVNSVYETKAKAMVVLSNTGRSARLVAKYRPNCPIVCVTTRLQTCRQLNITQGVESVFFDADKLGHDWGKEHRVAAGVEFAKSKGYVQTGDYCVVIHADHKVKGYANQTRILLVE
Cytochrome P450 2D6 (Homo sapiens), sequence (P10635 whole entry, looked up): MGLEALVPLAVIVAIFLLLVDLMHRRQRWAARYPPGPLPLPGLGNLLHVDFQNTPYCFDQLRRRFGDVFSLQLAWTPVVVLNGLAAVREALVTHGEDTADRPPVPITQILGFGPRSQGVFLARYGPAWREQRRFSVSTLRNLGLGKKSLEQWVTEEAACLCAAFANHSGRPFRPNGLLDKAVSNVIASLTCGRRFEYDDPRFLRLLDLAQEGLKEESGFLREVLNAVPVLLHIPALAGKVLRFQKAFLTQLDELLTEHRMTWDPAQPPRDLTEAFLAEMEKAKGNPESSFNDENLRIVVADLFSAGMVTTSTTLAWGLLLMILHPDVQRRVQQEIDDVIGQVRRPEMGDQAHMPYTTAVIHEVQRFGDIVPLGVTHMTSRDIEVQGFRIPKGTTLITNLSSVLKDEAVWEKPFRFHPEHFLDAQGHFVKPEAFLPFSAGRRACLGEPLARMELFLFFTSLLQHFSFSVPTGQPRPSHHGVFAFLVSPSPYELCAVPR

For the compound `Cc1ccnc(N2CCN(c3cc(C)c(C#N)c4nc5ccccc5n34)CC2)c1`, the activity change, negative = inhibition in assay [1] is 22.1%. Besides, in assay [2], the Potency is over 20.6 µM.

In the case of `CNC(=O)[C@@H]1O[C@@H](n2cnc3c(NCc4cccc(I)c4)ncnc32)[C@H](O)[C@@H]1O`, the Potency result in assay [3], in assay [7], in [9], in assay [10], in assay [11] and in assay [12] was “inactive” in each case. Further, in assay [13], the Potency result was “inactive”. The activity change, negative = inhibition in [4] is 9.56% [at 38 µM]. In addition, in [5], the activity, negative = inhibition is -11.2% [at 38 µM]. Also, the Potency in assay [2] and in [6] was over 46 µM each time. The outcome in assay [8], in [14] and in assay [15] was inactive.

Take `COc1ccc(-n2c(SCC(N)=O)nc3sc4c(c3c2=O)CCN(C)C4)cc1`: the activity change, negative = inhibition in assay [1] is -7.72%. The Potency in assay [2] was over 20.6 µM. Besides, the activation in [16] was -0.0215%.

As to `Cc1nn(-c2ccccc2)c2c1C(c1ccc(F)cc1F)C(C#N)=C(N)O2` (configuration not stated), in assay [1], the activity change, negative = inhibition was 4.8%. In addition, in assay [2], the Potency was over 20.6 µM. The activation in assay [16] was -12.7%.

Regarding `Nc1ncnc2c1ncn2[C@@H]1O[C@@H](COP(=O)(O)OP(=O)(O)OP(=O)(O)OP(=O)(O)OC[C@@H]2O[C@@H](n3cnc4c(N)ncnc43)[C@@H](O)[C@H]2O)[C@H](O)[C@@H]1O`, the Potency entry in assay [3], in assay [17], in [7], in assay [18], in assay [19] and in [20] was “inactive” throughout. The Potency result in [21], in [11], in assay [12] and in [13] was “inactive” throughout. In addition, the activity change, negative = inhibition in assay [4] was -0.343% [at 38 µM]. Further, the activity, negative = inhibition in [5] was 32% [at 38 µM]. Besides, the Potency in assay [2] is over 46 µM; in assay [6], over 46 µM; in assay [22], 12.6 µM (active). For the same compound, the compound was called inactive in [8], in assay [14] and in assay [15].

As to `CC[C@]1(O)C[C@H]2CN(CCc3c([nH]c4ccccc34)[C@](C(=O)OC)(c3cc4c(cc3OC)N(C=O)[C@H]3[C@@](O)(C(=O)OC)[C@H](OC(C)=O)[C@@]5(CC)C=CCN6CC[C@]43[C@H]65)C2)C1`, the Potency result in assay [3], in [7], in assay [9], in assay [20], in assay [23] and in assay [12] was “inactive” throughout. In addition, the activity change, negative = inhibition in assay [4] was -8.89% [at 38 µM]. Besides, in assay [5], the activity, negative = inhibition is -14.3% [at 38 µM]. The Potency is over 46 µM in assay [2], over 46 µM in assay [6] and 3.98 µM (active) in assay [19]. In addition, the result in assay [8], in assay [24], in assay [14] and in assay [15] was inactive.

As for `Cc1cc(C)n(CC(=O)N2c3ccccc3Sc3ccccc32)n1`, in assay [1], the activity change, negative = inhibition is -8.25%. Further, in assay [2], the Potency was over 20.6 µM.

Consider `Cc1cc(C)c(C#N)c(SCc2[nH]nc3c2C(c2ccccc2)C(C#N)=C(N)O3)n1` (configuration not stated), for which, in assay [1], the activity change, negative = inhibition was -21.7%. In addition, the Potency in assay [2] was over 20.6 µM. In assay [16], the activation was -8.62%.

Consider `CCOc1ccc(S(=O)(=O)NC(C)(C)C)cc1-c1nc2c(C(C)(C)C)nn(C)c2c(=O)[nH]1`, for which the activity change, negative = inhibition in assay [1] is -8.82%. In addition, the Potency in assay [2] is over 20.6 µM.
